Inconclusive results are not listed. The source made the active and inactive calls. Unless noted, calls follow the shape of the dose curve; as a rule, active = well fitted curve in the direction sought with a large enough effect; inconclusive = small, poorly fitted or top-dose-only effect, or another doubt; inactive = no such curve, though single readings can be large; an effect the other way counts as inactive or inconclusive.

Test [1] concerns the target Estrogen receptor (Homo sapiens) (UniProt P03372). Put plainly: qHTS assay for small molecule antagonists of estrogen receptor alpha signaling (AID 588513; active = well fitted curve in the direction sought with a large enough effect in the signal ratio, with a control signal flat, not every such curve was filed as active; the % refers to the signal ratio; also: % is scaled to controls: 0 for no effect and ±100 for the full control effect). The method, boiled down: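 Cells were plated at 5000/well and incubated 4 h at 37 C. Compounds were added as 1:2 dilution series, duplicates. 17-beta-estradiol (0.5nM final) was added for 18 h before CCF4 detection.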
(qHTS replaces the single test concentration by a dilution series.)

Test [2] shares this target. Put plainly: qHTS assay for small molecule agonists of estrogen receptor alpha signaling (AID 588514; calls by dose curve;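 also: 0% = vehicle only and 100% = reference agonist; nearly all actives have a fitted effect of over 70% in size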). In a few lines: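 EC50 and efficacy came from Hill fits of beta-lactamase reporter signal (CCF4 dye, 2 h at room temperature) scaled between DMSO and 20 nM 17-beta-estradiol. Agonist mode: HEK293 ER-alpha-UAS-bla cells in charcoal/dextran-stripped serum medium, 18 h compound exposure at 37 C.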

Test [3] addresses Glucocorticoid receptor (Homo sapiens) (UniProt P04150). The experiment in a line: qHTS assay for small molecule agonists of glucocorticoid receptor signaling (AID 588532; active = well fitted curve in the direction sought with a large enough effect in the signal ratio, with a control signal flat; the % refers to the signal ratio;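 also: 100% = dexamethasone at 0.1 µM and 0% = DMSO only wells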). As to conditions: HeLa MMTV-bla, beta-lactamase ratio, agonist, 18 h; stronger effect = higher value; percent of dexamethasone control, DMSO zero. In a few lines:
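Using MMTV-bla HeLa cells in medium with 1% stripped FBS and 25 mM HEPES, compounds were titrated and incubated overnight-length (18 h). Beta-lactamase cleavage of CCF4 was quantified by dual-emission fluorescence.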

For test [4] the target is unchanged. The experiment in a line: qHTS assay for small molecule antagonists of glucocorticoid receptor signaling (AID 588533; active = well fitted inhibition curve with a large enough effect in the signal ratio, with a control signal flat, not every such curve was filed as active; the % refers to the signal ratio;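 also: cells stimulated with 2 nM dexamethasone as agonist; % is scaled to controls: 0 for no effect and ±100 for the full control effect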). In a few lines:
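Antagonist-mode qHTS: compound titrations added to GRE-bla HeLa cells, then dexamethasone 2 nM final; 18 h, 37 C. CCF4 FRET fluorescence normalized to dexamethasone and DMSO; IC50 from Hill fit.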

A short description of test [5]: qHTS assay for small molecule antagonists of peroxisome proliferator-activated receptor delta signaling (AID 588535; active = well fitted inhibition curve with a large enough effect in the signal ratio, with a control signal flat, not every such curve was filed as active; the % refers to the signal ratio;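 as to max response: cells co-treated with a PPAR-delta agonist as stimulator during compound exposure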). The note with it: HEK293T PPARd-UAS-bla, beta-lactamase FRET ratio, 18 h; 460 nm channel. In a few lines:
(§1)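 Titrations were run on PPAR-delta-UAS-bla HEK293T cells in charcoal/dextran-stripped serum, incubated 18 h at 37 C. CCF4 fluorescence (460/530 nm) after 2 h RT; Hill equation yields IC50 and maximal response.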

Test [6] has as its target Peroxisome proliferator-activated receptor delta (Homo sapiens) (UniProt Q03181). Described as above. In a few lines: as §1
Test [7] is described as follows: qHTS assay for small molecule agonists of retinoid X receptor alpha signaling (AID 588544; calls by dose curve;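 as to activation: 0% = DMSO basal wells and 100% = reference agonist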). As to conditions: HEK293T RXRa-UAS-bla, beta-lactamase reporter, 18 h; 530 nm emission.
Test [8] has as its target Retinoic acid receptor RXR-alpha (Homo sapiens) (UniProt P19793). The test is described as above.
Test [9] concerns the target Thyroid hormone receptor beta (Homo sapiens) (UniProt P10828). Put plainly: qHTS assay for small molecule agonists of thyroid hormone receptor beta signaling (AID 588545; calls by dose curve;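 also: 0% = DMSO only and 100% = 10 nM T3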). In a few lines: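 Compounds were tested as agonists in TR-UAS-bla-GripTite HEK 293 cells. After 18 hrs at 37 C, CCF4 substrate was added and fluorescence read after 2 hrs at room temperature.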
A short description of test [10]: qHTS assay for small molecule antagonists of retinoid X receptor alpha signaling (AID 588546; active = well fitted inhibition curve with a large enough effect in the signal ratio, with a control signal flat, not every such curve was filed as active; the % refers to the signal ratio;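 also: cells stimulated with 9-cis-retinoic acid as agonist; % is scaled to controls: 0 for no effect and ±100 for the full control effect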). As to conditions: HEK293T RXRa-UAS-bla, beta-lactamase ratio, antagonist mode; measured here: W530 green channel, cytotoxicity proxy. In a few lines:
(§2)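 Beta-lactamase reporter inhibition, read as CCF4 fluorescence ratio (ex 405, em 460/530 nm) after 2 h at RT. HEK293T UAS-bla cells, 2500/well, were stimulated with 9-cis-RA at 500 or 100 nM final alongside test compound for 18 h at 37 C.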

The target in test [11] is Retinoic acid receptor RXR-alpha (Homo sapiens) (UniProt P19793). The description is as above. The note with it: HEK293T RXRa-UAS-bla, beta-lactamase ratio, antagonist mode. The method, boiled down: as §2
Test [12] in a line: qHTS assay for small molecule activators of the nuclear factor-kappa B (NF-kB) signaling pathway (AID 651749; active = well fitted activation curve with a large enough effect in the signal ratio; the % refers to the signal ratio; also: series mostly up to about 77 µM; % of control where 0% means no effect). The note with it: NF-kB-bla ME-180 cells, beta-lactamase FRET ratio, 16 h; activation: stronger effect = higher value. The method, boiled down: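 Activation measured after 16 hr compound treatment at 37C, 5% CO2, of 2,000 ME-180 cells/well stably expressing an NF-kB response element–driven beta-lactamase reporter, via FRET-disruption fluorescence.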

The nature of test [13]: qHTS assay for environmental chemicals that activate the Aryl hydrocarbon Receptor (AhR) signaling pathway (AID 651777). Also: % of control where 0% means no effect; nearly all actives have a fitted effect of over 15% in size. As to conditions: 1A2-DRE human hepatoma cells, luciferase, 24 h; activation: stronger effect = higher value. The method, boiled down:
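Human hepatoma 1A2-DRE cells, stably carrying a dioxin response element and CYP1A2 promoter driving luciferase, were exposed to compounds for 24 hr at 37 C and 5% CO2. Luciferase signal was then read after 30 min One-Glo at room temperature.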

In test [14] the target is Peroxisome proliferator-activated receptor alpha (Homo sapiens) (UniProt Q07869). The experiment in a line: qHTS assay for small molecule agonists of the peroxisome proliferator-activated receptor alpha (PPARalpha) signaling pathway (AID 651778). Also: % of control where 0% means no effect. The note with it: PathHunter PPARalpha complementation, chemiluminescence, 6 h; max response: stronger effect = higher value. The method, boiled down:
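Chemiluminescence from complemented enzyme reported PPARalpha activation in cells after 6 hr of compound treatment at 37 C. The detection reagent was incubated for 60 min at room temperature, and compounds were scored as agonists.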

Test [15] in a line: qHTS assay for small molecule agonists of the antioxidant response element (ARE) signaling pathway measured by Nrf2-dependant transcriptional activity - cell viability counter screen (AID 720653; active = well fitted curve in the direction sought with a large enough effect in the repeat runs; an effect the other way counts as inactive or inconclusive; also: % is scaled to controls: 0 for no effect and ±100 for the full control effect). The note with it: ARE-bla HepG2 viability, CellTiter-Glo ATP luminescence, 16 h; max response: stronger effect = lower value. In a few lines:
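Cytotoxicity counter screen: intracellular ATP quantified by CellTiter-Glo luminescence in the same ARE-bla HepG2 plates, after 16 h compound exposure and a 2 h beta-lactamase substrate step.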

Test [16] in a line: qHTS assay for cell viability of HEK293 cells (AID 743288). Also: % is scaled to controls: 0 for no effect and ±100 for the full control effect; nearly all actives have a fitted effect of over 50% in size. The note with it: ATP luminescence (CellTiter-Glo), 18 h; max response: stronger effect = lower value. The method, boiled down:
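Quantitative high-throughput screen: compounds were pinned onto parental HEK293 cells (2,000 per well) after a minimum 5 h settling at 37 C, incubated 18 h at 37 C, and intracellular ATP measured by luciferase luminescence.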

The target of test [17] is Nuclear receptor subfamily 1 group I member 2 (Rattus norvegicus) (UniProt Q9R1A7). The experiment in a line: qHTS assay for small molecule activators of the rat pregnane X receptor (rPXR) signaling pathway (AID 651751; call rule not given here; also: 0% is about no effect). As to conditions: rPXR reporter cells, luciferase (One-Glo), 24 h.
Test [18] in a line: qHTS assay for small molecule activators of the human pregnane X receptor (PXR) signaling pathway (AID 720659; call rule not given here; also: 0% is about no effect).
A short description of test [19]: qHTS assay for small molecule agonists of the antioxidant response element (ARE) signaling pathway measured by Nrf2-dependant transcriptional activity (AID 720636; active = well fitted curve in the direction sought with a large enough effect in the repeat runs; an effect the other way counts as inactive or inconclusive; also: % of control where 0% means no effect). The method, boiled down: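 ARE-luc HepG2 cells carrying an Nrf2-responsive luciferase reporter were plated in medium with 1% dialyzed FBS, left 6 hr at 37 C to attach, then exposed to compound for 16 hr. Luciferase luminescence was read after ONE-Glo addition.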

Test [20] is described as follows: qHTS assay for cell viability of the p53RE-bla HCT-116 cell line (AID 743292). Also: % is scaled to controls: 0 for no effect and ±100 for the full control effect; nearly all actives have a fitted effect of over 55% in size. In a few lines:
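CellSensor p53RE-bla HCT-116 cells, 4,000/well, preincubated 5 h at 37 C, then exposed to compounds in DMSO for 16 h at 37 C. Viability read as CellTiter-Glo luminescence (intracellular ATP) after 30 min at room temperature.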

Estrogen receptor (Homo sapiens), sequence (P03372 whole entry, looked up): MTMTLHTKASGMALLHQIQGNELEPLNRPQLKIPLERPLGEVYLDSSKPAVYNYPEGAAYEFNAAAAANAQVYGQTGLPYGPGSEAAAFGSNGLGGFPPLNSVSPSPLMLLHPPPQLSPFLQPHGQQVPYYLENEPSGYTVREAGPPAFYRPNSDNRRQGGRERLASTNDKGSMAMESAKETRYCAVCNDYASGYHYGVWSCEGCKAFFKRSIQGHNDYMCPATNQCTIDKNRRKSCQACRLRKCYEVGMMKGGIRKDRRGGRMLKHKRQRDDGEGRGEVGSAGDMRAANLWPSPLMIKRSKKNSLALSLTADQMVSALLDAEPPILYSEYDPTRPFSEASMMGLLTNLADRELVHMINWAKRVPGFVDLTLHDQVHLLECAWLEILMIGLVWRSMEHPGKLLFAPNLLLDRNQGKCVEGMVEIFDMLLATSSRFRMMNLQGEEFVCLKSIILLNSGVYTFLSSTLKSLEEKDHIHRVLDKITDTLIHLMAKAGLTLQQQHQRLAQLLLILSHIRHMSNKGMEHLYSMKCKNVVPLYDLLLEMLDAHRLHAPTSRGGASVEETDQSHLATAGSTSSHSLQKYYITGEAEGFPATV
Thyroid hormone receptor beta (Homo sapiens), sequence (P10828 whole entry, looked up): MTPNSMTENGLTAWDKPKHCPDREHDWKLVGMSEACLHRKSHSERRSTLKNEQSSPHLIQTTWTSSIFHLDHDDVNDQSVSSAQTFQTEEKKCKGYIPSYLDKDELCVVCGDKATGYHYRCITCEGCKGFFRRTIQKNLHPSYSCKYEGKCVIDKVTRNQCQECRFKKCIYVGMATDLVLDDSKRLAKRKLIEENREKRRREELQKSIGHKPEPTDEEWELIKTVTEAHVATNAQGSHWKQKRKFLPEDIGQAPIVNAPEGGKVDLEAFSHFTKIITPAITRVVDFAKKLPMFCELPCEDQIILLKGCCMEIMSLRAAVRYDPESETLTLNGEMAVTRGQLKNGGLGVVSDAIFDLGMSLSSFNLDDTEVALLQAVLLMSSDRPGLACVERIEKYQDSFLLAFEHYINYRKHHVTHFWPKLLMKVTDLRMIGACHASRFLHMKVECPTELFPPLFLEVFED
Retinoic acid receptor RXR-alpha (Homo sapiens), sequence (P19793 whole entry, looked up): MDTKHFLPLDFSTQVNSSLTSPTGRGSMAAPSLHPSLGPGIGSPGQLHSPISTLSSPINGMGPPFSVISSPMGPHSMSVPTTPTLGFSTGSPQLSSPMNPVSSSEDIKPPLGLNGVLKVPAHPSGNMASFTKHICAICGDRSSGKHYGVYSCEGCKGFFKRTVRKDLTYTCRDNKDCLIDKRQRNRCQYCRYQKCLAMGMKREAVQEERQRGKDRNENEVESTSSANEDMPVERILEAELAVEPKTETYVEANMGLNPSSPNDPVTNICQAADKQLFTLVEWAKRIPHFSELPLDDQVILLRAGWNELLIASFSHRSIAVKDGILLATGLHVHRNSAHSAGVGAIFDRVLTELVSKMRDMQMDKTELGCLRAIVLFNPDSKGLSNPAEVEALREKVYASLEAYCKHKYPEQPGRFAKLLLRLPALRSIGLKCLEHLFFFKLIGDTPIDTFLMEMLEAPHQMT
Peroxisome proliferator-activated receptor delta (Homo sapiens), sequence (Q03181 whole entry, looked up): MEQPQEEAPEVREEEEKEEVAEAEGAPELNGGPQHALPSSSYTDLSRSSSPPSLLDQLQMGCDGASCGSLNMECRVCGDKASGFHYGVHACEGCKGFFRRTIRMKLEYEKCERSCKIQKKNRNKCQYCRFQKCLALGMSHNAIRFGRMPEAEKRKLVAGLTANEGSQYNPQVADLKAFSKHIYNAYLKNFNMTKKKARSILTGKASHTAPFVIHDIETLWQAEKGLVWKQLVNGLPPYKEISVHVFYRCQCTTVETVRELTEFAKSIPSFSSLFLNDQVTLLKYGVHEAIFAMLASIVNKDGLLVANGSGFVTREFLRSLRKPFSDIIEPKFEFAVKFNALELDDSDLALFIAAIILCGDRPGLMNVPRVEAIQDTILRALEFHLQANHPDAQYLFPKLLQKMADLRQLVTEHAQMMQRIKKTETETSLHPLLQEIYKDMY
Nuclear receptor subfamily 1 group I member 2 (Rattus norvegicus), sequence (Q9R1A7 whole entry, looked up): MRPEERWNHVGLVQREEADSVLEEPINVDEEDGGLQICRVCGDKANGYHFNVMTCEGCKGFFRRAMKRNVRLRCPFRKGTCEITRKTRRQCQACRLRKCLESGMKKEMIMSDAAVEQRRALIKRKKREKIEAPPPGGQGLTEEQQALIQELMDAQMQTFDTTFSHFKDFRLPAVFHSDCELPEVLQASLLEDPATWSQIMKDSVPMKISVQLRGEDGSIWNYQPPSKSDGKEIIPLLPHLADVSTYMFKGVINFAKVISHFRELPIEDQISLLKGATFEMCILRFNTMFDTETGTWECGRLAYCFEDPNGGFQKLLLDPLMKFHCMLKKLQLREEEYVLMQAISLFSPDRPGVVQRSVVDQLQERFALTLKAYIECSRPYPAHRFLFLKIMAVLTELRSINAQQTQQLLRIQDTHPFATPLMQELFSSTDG
Peroxisome proliferator-activated receptor alpha (Homo sapiens), sequence (Q07869 whole entry, looked up): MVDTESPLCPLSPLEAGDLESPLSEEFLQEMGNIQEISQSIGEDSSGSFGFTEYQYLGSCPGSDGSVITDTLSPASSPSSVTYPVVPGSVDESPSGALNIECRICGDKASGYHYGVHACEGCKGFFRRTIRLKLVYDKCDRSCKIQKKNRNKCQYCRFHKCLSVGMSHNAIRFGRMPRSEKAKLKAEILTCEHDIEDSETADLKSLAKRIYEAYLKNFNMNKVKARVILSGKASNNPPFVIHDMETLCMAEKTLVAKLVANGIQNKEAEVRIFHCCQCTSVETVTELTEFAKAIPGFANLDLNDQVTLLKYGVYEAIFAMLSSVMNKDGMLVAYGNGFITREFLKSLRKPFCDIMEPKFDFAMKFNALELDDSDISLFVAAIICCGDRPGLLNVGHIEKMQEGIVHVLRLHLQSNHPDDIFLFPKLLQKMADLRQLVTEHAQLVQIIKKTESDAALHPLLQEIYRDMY
Glucocorticoid receptor (Homo sapiens), sequence (P04150 whole entry, looked up): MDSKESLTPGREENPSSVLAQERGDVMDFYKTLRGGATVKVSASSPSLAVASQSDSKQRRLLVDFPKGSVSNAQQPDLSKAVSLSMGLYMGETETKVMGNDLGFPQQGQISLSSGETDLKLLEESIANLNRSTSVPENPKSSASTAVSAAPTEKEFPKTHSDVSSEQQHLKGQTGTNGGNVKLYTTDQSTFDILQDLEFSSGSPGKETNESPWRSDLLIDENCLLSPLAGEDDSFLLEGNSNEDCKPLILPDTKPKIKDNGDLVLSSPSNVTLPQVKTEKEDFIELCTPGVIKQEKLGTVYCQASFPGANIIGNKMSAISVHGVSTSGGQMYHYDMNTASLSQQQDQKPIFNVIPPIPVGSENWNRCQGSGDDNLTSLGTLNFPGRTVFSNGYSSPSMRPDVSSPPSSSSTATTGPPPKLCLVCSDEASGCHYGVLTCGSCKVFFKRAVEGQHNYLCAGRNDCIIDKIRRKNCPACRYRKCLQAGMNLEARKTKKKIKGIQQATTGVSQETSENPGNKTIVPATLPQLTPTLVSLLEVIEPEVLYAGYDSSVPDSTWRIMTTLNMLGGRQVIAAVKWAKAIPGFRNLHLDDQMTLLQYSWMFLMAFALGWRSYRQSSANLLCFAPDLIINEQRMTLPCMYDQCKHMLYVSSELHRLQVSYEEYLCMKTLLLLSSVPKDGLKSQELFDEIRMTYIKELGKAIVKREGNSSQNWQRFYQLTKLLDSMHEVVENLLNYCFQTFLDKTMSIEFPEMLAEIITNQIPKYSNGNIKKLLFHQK

With `CCCCCCCCCCCCCCC(=O)OC`, the Potency entry in test [1], in test [2], in test [4], in [6], in [8] and in [9] was “inactive” throughout. Besides, the results for the activation in test [3], in [12] and in test [13] were -1.65% (inactive), 0.418% (inactive) and -1.03% (inactive), respectively. Moreover, the max response was -7.18% in [5]; 2.13% in test [7]; -9.41% in test [10]; 8.47% (inactive) in test [11]; -0.882% (inactive) in test [14]; -2.69% (inactive) in test [15]. The figures for the max response in test [16] and in [17] were -7.2% (inactive) and -2.84% (inactive), respectively. Besides, the molecule was classed as inactive in test [18].
On to `CCCCNS(=O)(=O)c1ccccc1`, for which the Potency result in test [1], in test [2], in test [4], in [9], in test [19] and in test [20] was “inactive” in each case. For the same molecule, the activation in test [3] is -1.82% (inactive); in test [12] it was 0.692% (inactive); in test [13] it was 0.36% (inactive). Further, the max response is -16.3% in test [10]; 5.33% (inactive) in test [11]; 0.574% (inactive) in test [14]; -8.48% (inactive) in test [15]; -3.87% (inactive) in test [16]; -0.0697% (inactive) in [17]. Besides, the molecule was called inactive in test [18].
For the molecule `CC1(C)[C@@H](C=C(Cl)Cl)[C@@H]1C(=O)OCc1cccc(Oc2ccccc2)c1`, the Potency entry in test [1], in test [2], in test [4], in test [6] and in test [19] was “inactive” throughout. The max response in test [5] was -21.4%; in test [10] it was -10.2%; in test [14] it was -0.645% (inactive); in [15], -5.58% (inactive); in test [16], -11.2% (inactive). In addition, in test [13], the activation is -0.62% (inactive).
In the case of `CCCCOC(=O)/C=C\C(=O)OCCCC`, the Potency result in test [1], in [2], in test [4], in [8], in test [9] and in [19] was “inactive” each time. Moreover, the Potency result in test [20] is “inactive”. The activation in [3] is -13.3% (inactive); in test [12] it was 0.89% (inactive); in test [13], 0.228% (inactive). The max response in test [7] is -15%; in test [10], -0.0728%; in test [14], -0.617% (inactive); in test [16], -1.23% (inactive); in [17] it was 0.138% (inactive). In test [18], the outcome was inactive.
For the molecule `CCCCCCCCCCCCCc1ccccc1`, the Potency entry in test [1], in test [2], in [4], in test [6], in [8] and in [9] was “inactive” throughout. Also, the Potency result in test [19] and in [20] was “inactive” in each case. The activation is -7.21% (inactive) in [3], -0.242% (inactive) in test [12] and 2.83% (inactive) in test [13]. Moreover, the max response in test [5] was 21.6%; in test [7], -8.78%; in [10], -13.4%; in test [11], -2.52% (inactive); in test [14], -0.643% (inactive); in test [15] it was -7.31% (inactive). In addition, the results for the max response in [16] and in [17] were 4.66% (inactive) and 0.527% (inactive), respectively. In test [18], the outcome was inactive.
Regarding `CCCCN(CCCC)CCCC`, the Potency entry in test [1], in [2], in test [4], in test [6], in test [8] and in test [9] was “inactive” throughout. For the same molecule, the Potency entry in test [19] and in test [20] was “inactive” in each case. Moreover, the activation in test [3] was 8.81% (inactive); in test [12], -1.19% (inactive); in test [13] it was -2.43% (inactive). Besides, the max response in [5] is 31.3%; in test [7], -9.25%; in [10], -19.1%; in test [14] it was 3.75% (inactive); in test [16] it was -10.1% (inactive); in [17] it was -4.71% (inactive). Also, in test [18], the result was inactive.
On to `CCOC(=O)C1=NN(c2ccc(Cl)cc2Cl)C(C)(C(=O)OCC)C1` (stereo not drawn), for which the Potency result in [1], in test [2], in test [4], in test [8], in test [9] and in test [19] was “inactive” throughout. Besides, in test [20], the Potency result was “inactive”. Further, the activation in test [3] was -2.41% (inactive); in [12], -1.4% (inactive); in [13], -3.22% (inactive). In addition, the max response was -4.87% in [7], 0.459% (inactive) in [14], 0.425% (inactive) in test [15] and -0.641% (inactive) in test [17].

The values above are taken from PubChem BioAssay (NCATS).
